This note sets out measurements from PubChem BioAssay AID2158 (National Center for Advancing Translational Sciences (NCATS), 2009).

Values joined by “and” are separate entries in the source; they are usually repeats but may differ in a detail not shown here. Equal values may be shown once. Records with an inconclusive call do not appear. Values without a mark were called inactive. Active and inactive are the calls of the source. Calls come from the whole dose curve; as a rule, active = well fitted inhibition curve with a large enough effect; inconclusive = small, poorly fitted or top-dose-only effect; inactive = no such curve, though single readings can be large or run the other way.
Potency is the fitted concentration of half-maximal effect.

Sequence of Cruzipain (Trypanosoma cruzi) (P25779 123-467 limits assumed): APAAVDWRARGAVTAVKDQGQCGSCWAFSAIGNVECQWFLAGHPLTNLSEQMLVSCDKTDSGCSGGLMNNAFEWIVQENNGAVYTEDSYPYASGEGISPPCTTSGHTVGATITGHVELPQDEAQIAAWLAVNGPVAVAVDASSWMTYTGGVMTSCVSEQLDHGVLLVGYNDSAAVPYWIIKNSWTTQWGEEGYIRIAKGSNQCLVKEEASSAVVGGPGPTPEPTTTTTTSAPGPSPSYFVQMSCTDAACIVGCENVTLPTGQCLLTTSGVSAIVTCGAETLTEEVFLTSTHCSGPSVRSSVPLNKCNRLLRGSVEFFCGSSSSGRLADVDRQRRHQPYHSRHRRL

This assay has as its target Cruzipain (Trypanosoma cruzi) (UniProt P25779). As to the kind of experiment: Confirmation qHTS Assay for Inhibitors of Cruzain.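 For activity change, negative = inhibition: plate controls were uninhibited enzyme control for no effect and buffer wells lacking enzyme for full effect.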 Note: nearly all actives have a fitted effect of over 40% in size. The note with it: purified cruzain, Z-FR-AMC fluorescence, 0.01% Triton. An outline of the steps: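 Purified cruzain, 1.5 nM, pre-incubated 15 min at room temperature with compound in 100 mM sodium acetate pH 5.5, 5 mM DTT, 0.01% Triton X-100. Then 2 uM Z-FR-AMC added; AMC fluorescence (ex 360/em 450 nm) increase over 60 s gave reaction progress.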
For orientation: Quantitative high-throughput screening tests each substance at several concentrations.
On to `CC(C)(C)OC(=O)Cc1nnc(C(C(=O)OCc2ccccc2)c2ccccc2)s1` (centres undefined), for which the activity change, negative = inhibition is -12.2%. `O=C(CNC(=O)c1ccccc1)OCC(=O)c1ccccc1`: the Potency was 15.8 µM (active).

As for `CC(C)(C)OC(=O)Cc1nnc(-c2nc3ccccc3[nH]2)s1`, the activity change, negative = inhibition is -9.29%. On the same count and under the same terms, the value for `Cc1ccccc1OCC(=O)NCC(=O)OCC(=O)c1ccc2c(c1)CCCC2` was -3.79%; that for `O=C(O)Cc1nnc(-c2cc3ccccc3[nH]2)s1` was 10.6%. Consider `Cc1cccc(Nc2nc(C#N)nc(NC3CCCC3)n2)c1`, for which the Potency is 0.126 µM (active). Consider `N#CN1CCC(NC(=O)c2ccc(C(F)(F)F)cc2)CC1`, for which the activity change, negative = inhibition was -6.84%. For `CNC(=O)c1ccc2nc(-c3ccco3)c(-c3ccco3)nc2c1`, the Potency is 7.08 µM (active). Regarding `COc1ccc(-c2cc(C#N)nc(N3CCN(C)CC3)n2)cc1`, the activity change, negative = inhibition was -11.8%. As for `CCn1cnc2c(NCc3cccnc3)nc(C#N)nc21`, the activity change, negative = inhibition is -4.84%.

For `O=C(COC(=O)CNC(=O)C1CCCCC1)Nc1cc(C(F)(F)F)ccc1Cl`, the Potency is 2.82 µM (active). Still for that read-out and setting: the same measure for `O=c1c2ccccc2sc2nc(C3CCCCC3)n(Cc3ccco3)c(=O)c12`: 25.1 µM (active); for `CC(C)CNc1nc(C#N)nc(Nc2ccccc2)n1`: 0.891 µM (active). On the same count and under the same terms, the value for `CC(C)(C)c1ccc(-c2nc(SCC(=O)Nc3ccc(Cl)cc3)[nH]c(=O)c2C#N)cc1` was 12.6 µM (active); that for `Cc1ccc(C(=O)NCC(=O)OC(C(=O)Nc2cc(C(F)(F)F)ccc2Cl)c2ccccc2)cc1` (centres undefined) was 7.94 µM (active).

Take `O=C(Cn1c(=O)oc2cc(S(=O)(=O)N3CCCCCC3)ccc21)NC1CCCCCCC1`: the activity change, negative = inhibition was -3.87%. Same read-out and setting: the value for `CN(CCNC(=O)c1cc2c(=O)n(C)c3ccccc3c2n1C)Cc1ccccc1` was -49.8%. On to `COc1cc(Cl)c(C)cc1NC(=O)C(OC(=O)CNC(=O)c1ccccc1)c1ccccc1` (centres undefined), for which the Potency is 31.6 µM (active). Take `Cc1cccc(C(=O)NC2CCN(C#N)CC2)c1`: the activity change, negative = inhibition was -3.52% and 7.39%. On the same count and under the same terms, the same measure for `O=c1oc2ccccc2cc1-c1csc(Cc2nc(-c3ccc(Br)cc3)cs2)n1`: 1.72%. Consider `O=C(CNC(=O)C1CCCCC1)OC(C(=O)c1ccccc1)c1ccccc1` (centres undefined), for which the Potency is 1.26 µM (active). `CC(C)(C)C(=O)O/N=C1/C(=O)N(c2ccccc2)c2ccccc21`: the activity change, negative = inhibition was -24.3%. Same read-out and setting: the same measure for `O=C(CNC(=O)c1ccccc1)N[C@H](C(=O)Nc1cc(C(F)(F)F)ccc1Cl)c1ccccc1`: -13.5%. Regarding `Cc1ccccc1OCC(=O)NCC(=O)OCC(=O)c1ccc(Br)cc1`, the Potency was 35.5 µM (active).
